# Columns and labels:
# Experiment in all cases: SPOT peptide array binding signal intensity (averaged, normalized) (arbitrary units (background-subtracted, floor 0; scale differs between SH3 domains)); higher = stronger binding of the SH3 domain to the peptide
# AgAbp1 = molecular target: AgAbp1
# Procedure, shortened: (§1)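 Binding signal is given in arbitrary units that differ between domains and is the normalized, background-subtracted spot intensity averaged across replicates. Each GST-SH3 fusion from one of four yeast species was made in E. coli BL21(DE3), purified on glutathione Sepharose and incubated at 10 μg/ml overnight at 4°C on cellulose-bound synthetic 15-mer peptides in which cysteines were replaced by serines. Detection used anti-GST antibody, an HRP anti-mouse secondary and luminol, followed by imaging and Genespotter quantification.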
# AgBbc1 = molecular target: AgBbc1
# Procedure, shortened: as §1
# AgBem1-D1 = molecular target: AgBem1-D1
# Procedure, shortened: as §1
# AgBzz1-D1 = molecular target: AgBzz1-D1
# Procedure, shortened: as §1
# AgBzz1-D2 = molecular target: AgBzz1-D2
# Procedure, shortened: as §1
# AgCyk3 = molecular target: AgCyk3
# Procedure, shortened: as §1
# AgFus1 = molecular target: AgFus1
# Procedure, shortened: as §1
# AgHof1 = molecular target: AgHof1
# Procedure, shortened: as §1
# AgHse1 = molecular target: AgHse1
# Procedure, shortened: as §1
# AgLsb1 = molecular target: AgLsb1
# Procedure, shortened: as §1
# AgLsb4 = molecular target: AgLsb4
# Procedure, shortened: as §1
# AgMyo5 = molecular target: AgMyo5
# Procedure, shortened: as §1
# AgNbp2 = molecular target: AgNbp2
# Procedure, shortened: as §1
# AgRvs167 = molecular target: AgRvs167
# Procedure, shortened: as §1
# AgSho1 = molecular target: AgSho1
# Procedure, shortened: as §1
# AgSla1-D1-D2 = molecular target: AgSla1-D1-D2
# Procedure, shortened: as §1
# AgSla1-D3 = molecular target: AgSla1-D3
# Procedure, shortened: as §1
# CaAbp1-D1 = molecular target: CaAbp1-D1
# Procedure, shortened: as §1
# CaAbp1-D2 = molecular target: CaAbp1-D2
# Procedure, shortened: as §1
# CaBbc1 = molecular target: CaBbc1
# Procedure, shortened: as §1
# CaBem1-D1 = molecular target: CaBem1-D1
# Procedure, shortened: as §1
# CaBzz1-D1 = molecular target: CaBzz1-D1
# Procedure, shortened: as §1
# CaBzz1-D2 = molecular target: CaBzz1-D2
# Procedure, shortened: as §1
# CaCyk3 = molecular target: CaCyk3
# Procedure, shortened: as §1
# CaFus1 = molecular target: CaFus1
# Procedure, shortened: as §1
# CaHof1 = molecular target: CaHof1
# Procedure, shortened: as §1
# CaHse1 = molecular target: CaHse1
# Procedure, shortened: as §1
# CaLsb1 = molecular target: CaLsb1
# Procedure, shortened: as §1
# CaLsb4 = molecular target: CaLsb4
# Procedure, shortened: as §1
# CaMyo5 = molecular target: CaMyo5
# Procedure, shortened: as §1
# CaNbp2 = molecular target: CaNbp2
# Procedure, shortened: as §1
# CaRvs167 = molecular target: CaRvs167
# Procedure, shortened: as §1
# CaRvs167-3 = molecular target: CaRvs167-3
# Procedure, shortened: as §1
# CaSho1 = molecular target: CaSho1
# Procedure, shortened: as §1
# CaSla1-D1-D2 = molecular target: CaSla1-D1-D2
# Procedure, shortened: as §1
# CaSla1-D3 = molecular target: CaSla1-D3
# Procedure, shortened: as §1
# ScAbp1 = molecular target: ScAbp1
# Procedure, shortened: as §1
# ScBbc1 = molecular target: ScBbc1
# Procedure, shortened: as §1
# ScBem1-D1 = molecular target: ScBem1-D1
# Procedure, shortened: as §1
# ScBzz1-D1 = molecular target: ScBzz1-D1
# Procedure, shortened: as §1
# ScBzz1-D2 = molecular target: ScBzz1-D2
# Procedure, shortened: as §1
# ScCyk3 = molecular target: ScCyk3
# Procedure, shortened: as §1
# ScFus1 = molecular target: ScFus1
# Procedure, shortened: as §1
# ScHof1 = molecular target: ScHof1
# Procedure, shortened: as §1
# ScHse1 = molecular target: ScHse1
# Procedure, shortened: as §1
# ScLsb1 = molecular target: ScLsb1
# Procedure, shortened: as §1
# ScLsb2 = molecular target: ScLsb2
# Procedure, shortened: as §1
# ScLsb3 = molecular target: ScLsb3
# Procedure, shortened: as §1
# ScLsb4 = molecular target: ScLsb4
# Procedure, shortened: as §1
# ScMyo3 = molecular target: ScMyo3
# Procedure, shortened: as §1
# ScMyo5 = molecular target: ScMyo5
# Procedure, shortened: as §1
# ScNbp2 = molecular target: ScNbp2
# Procedure, shortened: as §1
# ScPex13 = molecular target: ScPex13
# Procedure, shortened: as §1
# ScRvs167 = molecular target: ScRvs167
# Procedure, shortened: as §1
# ScSho1 = molecular target: ScSho1
# Procedure, shortened: as §1
# ScSla1-D1-D2 = molecular target: ScSla1-D1-D2
# Procedure, shortened: as §1
# ScSla1-D3 = molecular target: ScSla1-D3
# Procedure, shortened: as §1
# SpAbp1-D1 = molecular target: SpAbp1-D1
# Procedure, shortened: as §1
# SpBbc1 = molecular target: SpBbc1
# Procedure, shortened: as §1
# SpBzz1-D1 = molecular target: SpBzz1-D1
# Procedure, shortened: as §1
# SpBzz1-D2 = molecular target: SpBzz1-D2
# Procedure, shortened: as §1
# SpCyk3 = molecular target: SpCyk3
# Procedure, shortened: as §1
# SpHof1 = molecular target: SpHof1
# Procedure, shortened: as §1
# SpHof1-2 = molecular target: SpHof1-2
# Procedure, shortened: as §1
# SpHof1-3 = molecular target: SpHof1-3
# Procedure, shortened: as §1
# SpHse1 = molecular target: SpHse1
# Procedure, shortened: as §1
# SpLsb1 = molecular target: SpLsb1
# Procedure, shortened: as §1
# SpLsb4 = molecular target: SpLsb4
# Procedure, shortened: as §1
# SpMyo1 = molecular target: SpMyo1
# Procedure, shortened: as §1
# SpNbp2 = molecular target: SpNbp2
# Procedure, shortened: as §1
# SpPex13 = molecular target: SpPex13
# Procedure, shortened: as §1
# SpRvs167 = molecular target: SpRvs167
# Procedure, shortened: as §1
# SpSla1-D1-D2 = molecular target: SpSla1-D1-D2
# Procedure, shortened: as §1
# SpSla1-D3 = molecular target: SpSla1-D3
# Procedure, shortened: as §1
binder,measurement,setting,value
KTRLRPAFIQQLWSS,SPOT peptide array binding signal intensity,AgAbp1,12
same,SPOT peptide array binding signal intensity,AgBbc1,18.8
same,SPOT peptide array binding signal intensity,AgBem1-D1,181
same,SPOT peptide array binding signal intensity,AgBzz1-D1,82.5
same,SPOT peptide array binding signal intensity,AgBzz1-D2,32.5
same,SPOT peptide array binding signal intensity,AgCyk3,1
same,SPOT peptide array binding signal intensity,AgFus1,286
same,SPOT peptide array binding signal intensity,AgHof1,45.5
same,SPOT peptide array binding signal intensity,AgHse1,630
same,SPOT peptide array binding signal intensity,AgLsb1,1
same,SPOT peptide array binding signal intensity,AgLsb4,29.5
same,SPOT peptide array binding signal intensity,AgMyo5,3
same,SPOT peptide array binding signal intensity,AgNbp2,94.5
same,SPOT peptide array binding signal intensity,AgRvs167,2.83
same,SPOT peptide array binding signal intensity,AgSho1,12
same,SPOT peptide array binding signal intensity,AgSla1-D1-D2,18
same,SPOT peptide array binding signal intensity,AgSla1-D3,19.8
same,SPOT peptide array binding signal intensity,CaAbp1-D1,130
same,SPOT peptide array binding signal intensity,CaAbp1-D2,38.5
same,SPOT peptide array binding signal intensity,CaBbc1,82.5
same,SPOT peptide array binding signal intensity,CaBem1-D1,46
same,SPOT peptide array binding signal intensity,CaBzz1-D1,58.5
same,SPOT peptide array binding signal intensity,CaBzz1-D2,59
same,SPOT peptide array binding signal intensity,CaCyk3,6
same,SPOT peptide array binding signal intensity,CaFus1,912
same,SPOT peptide array binding signal intensity,CaHof1,2
same,SPOT peptide array binding signal intensity,CaHse1,10.8
same,SPOT peptide array binding signal intensity,CaLsb1,0.5
same,SPOT peptide array binding signal intensity,CaLsb4,14
same,SPOT peptide array binding signal intensity,CaMyo5,4
same,SPOT peptide array binding signal intensity,CaNbp2,338
same,SPOT peptide array binding signal intensity,CaRvs167,17.3
same,SPOT peptide array binding signal intensity,CaRvs167-3,2
same,SPOT peptide array binding signal intensity,CaSho1,338
same,SPOT peptide array binding signal intensity,CaSla1-D1-D2,≤ 0
same,SPOT peptide array binding signal intensity,CaSla1-D3,9.5
same,SPOT peptide array binding signal intensity,ScAbp1,17
same,SPOT peptide array binding signal intensity,ScBbc1,6.25
same,SPOT peptide array binding signal intensity,ScBem1-D1,60
same,SPOT peptide array binding signal intensity,ScBzz1-D1,29.5
same,SPOT peptide array binding signal intensity,ScBzz1-D2,82.5
same,SPOT peptide array binding signal intensity,ScCyk3,47
same,SPOT peptide array binding signal intensity,ScFus1,170
same,SPOT peptide array binding signal intensity,ScHof1,5.75
same,SPOT peptide array binding signal intensity,ScHse1,1510
same,SPOT peptide array binding signal intensity,ScLsb1,≤ 0
same,SPOT peptide array binding signal intensity,ScLsb2,≤ 0
same,SPOT peptide array binding signal intensity,ScLsb3,74.5
same,SPOT peptide array binding signal intensity,ScLsb4,1.5
same,SPOT peptide array binding signal intensity,ScMyo3,10
same,SPOT peptide array binding signal intensity,ScMyo5,3.5
same,SPOT peptide array binding signal intensity,ScNbp2,121
same,SPOT peptide array binding signal intensity,ScPex13,6.25
same,SPOT peptide array binding signal intensity,ScRvs167,13
same,SPOT peptide array binding signal intensity,ScSho1,431
same,SPOT peptide array binding signal intensity,ScSla1-D1-D2,36
same,SPOT peptide array binding signal intensity,ScSla1-D3,27.5
same,SPOT peptide array binding signal intensity,SpAbp1-D1,54.5
same,SPOT peptide array binding signal intensity,SpBbc1,4
same,SPOT peptide array binding signal intensity,SpBzz1-D1,170
same,SPOT peptide array binding signal intensity,SpBzz1-D2,1
same,SPOT peptide array binding signal intensity,SpCyk3,5
same,SPOT peptide array binding signal intensity,SpHof1,117
same,SPOT peptide array binding signal intensity,SpHof1-2,13.2
same,SPOT peptide array binding signal intensity,SpHof1-3,571
same,SPOT peptide array binding signal intensity,SpHse1,696
same,SPOT peptide array binding signal intensity,SpLsb1,≤ 0
same,SPOT peptide array binding signal intensity,SpLsb4,7
same,SPOT peptide array binding signal intensity,SpMyo1,3
same,SPOT peptide array binding signal intensity,SpNbp2,58.5
same,SPOT peptide array binding signal intensity,SpPex13,17
same,SPOT peptide array binding signal intensity,SpRvs167,6.67
same,SPOT peptide array binding signal intensity,SpSla1-D1-D2,≤ 0
same,SPOT peptide array binding signal intensity,SpSla1-D3,8
